Rv3671c inh: inhibitors of M. tuberculosis serine protease Rv3671c. P9WHR9. inhibition, % at 5.96 µM. 320,000 compounds, 0.048% hits. AID 2606; in the data active means inhibition above about 38%;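 further: extracellular domain of Rv3671c used as enzyme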
Mtb bLac sens: beta-lactam sensitization of Mtb H37Rv. inhibition, % at 25 µM. AID 434955. M. tuberculosis H37Rv growth with meropenem, percent inhibition. 330,000 compounds, 0.27% hits; call rule not given here;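 further: growth measured after seven days incubation then overnight dye step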
UGM FP inh: inhibitors of M. tuberculosis UDP-galactopyranose mutase; purified UGM, fluorescence polarization probe displacement; 320,000 compounds, 0.06% hits; P9WIQ1; inhibition, % at 10 µM; in the data active means inhibition above about 10%, passing the limit was not always enough; inconclusive means no clear call, values can overlap the other calls
FBA Mtb inh: inhibitors of M. tuberculosis fructose-bisphosphate aldolase; 360,000 compounds, 2.3% hits; AID 588726; purified M. tuberculosis FBA, fluorescence read-out; P9WQA3; inhibition, % at 1 µM; in the data active means inhibition above about 27%
RecA splice inh: inhibitors of M. tuberculosis RecA intein splicing; inhibition, % (concentration not given with the values); 290,000 compounds, 0.75% hits; cell-free RecA intein splicing, fluorescence; P9WHJ3; AID 2221; in the data active means inhibition above about 30%; inconclusive means no clear call, values can overlap the other calls
GDH-TPI inh: inhibits GDH-TPI coupling enzymes, artifact for Mtb FBA screen; GDH-TPI coupled enzyme counterscreen, NADH absorbance; inhibition, % at 4.8 µM; 360,000 compounds, 1.2% hits; AID 588335; in the data active means inhibition above about 30%
Each line names hits and unclear results; the compound was inactive in the other large screens. In the library only some 4% were active in any assay of this set; here they are far more common.

S=C(NCC1CCCO1)Nc1ccccc1Cl (centres undefined)	none
COc1ccc(C(=O)N/N=C/c2ccc3cccc(O)c3n2)cc1	GDH-TPI inh 33
CNc1cncc(-c2cccnc2)n1	FBA Mtb inh active (no result: Rv3671c inh, Mtb bLac sens, UGM FP inh, RecA splice inh)
Cc1ccc(-c2nc(C(=O)NCCCN(C)C)cc3c2[nH]c2ccccc23)cc1	FBA Mtb inh 28
CCOC(=O)Cc1csc(NC(=O)c2cnc3sc(C)cn3c2=O)n1	GDH-TPI inh 54
Cc1noc(/C=C/N(C)C)c1S(=O)(=O)N1CCCC(C(=O)Nc2ccc3c(c2)OCO3)C1 (centres undefined)	none (no result: RecA splice inh)
Cc1c(CCC(=O)NCCCN2CCCC2=O)c(=O)oc2cc(O)ccc12	FBA Mtb inh active
Cc1cc(NC(=O)COC(=O)c2nccnc2N)n(-c2ccccc2)n1	FBA Mtb inh 129
Cc1cc(=O)oc(C)c1C(=O)NCCC(C)C	GDH-TPI inh 32
CC1(C(=O)NS(=O)(=O)c2cccc(Cl)c2)CCN1C(=O)c1cccc(F)c1 (centres undefined)	none (no result: Rv3671c inh, Mtb bLac sens, UGM FP inh, RecA splice inh)
COc1ccc(C(=O)N/N=C/C(Br)=C/c2ccccc2)cc1	GDH-TPI inh 31
COC(=O)N/N=C\C=C\c1ccc2c(c1)OCO2	GDH-TPI inh 44
COc1c2ccoc2nc2c(OC)c(OCC(OC(C)=O)C(C)(C)O)ccc12 (centres undefined)	FBA Mtb inh 130
Cc1nc2sc(-c3ccccc3)cc2c(=O)n1N	GDH-TPI inh 47
O=C(COc1ccc([N+](=O)[O-])cc1)NCc1cccnc1	none
COc1cccc(C(=O)N/N=C/C(Br)=C/c2ccccc2)c1	GDH-TPI inh 40
NSc1nc(N)c2nc(-c3ccccc3)c(-c3ccccc3)nc2n1	none
Cc1cc(C)cc(Cn2c3ccc(NC(=O)NCc4ccc(F)cc4)cc3c(=O)n2C)c1	FBA Mtb inh 133 (no result: Rv3671c inh, Mtb bLac sens, UGM FP inh, RecA splice inh)
CN(C(=O)c1ccc(N2CCCCC2)c([N+](=O)[O-])c1)C1CCS(=O)(=O)C1 (centres undefined)	none (no result: RecA splice inh)
CC(C)N(CCCNC(=O)C1CCC(CNS(=O)(=O)c2ccccc2)CC1)Cc1ccccc1 (centres undefined)	none
CSc1nsc(SCc2ccc(Cl)cc2)n1	none
O=C(N/N=C/C(Br)=C/c1ccccc1)c1cnccn1	GDH-TPI inh 37
O=S(=O)(O)c1cc2oc(-c3ccccc3)nc2c2ccccc12	FBA Mtb inh active
COc1c2ccoc2nc2c(OC)c(OC[C@@H](O)C(C)(C)O)ccc12	FBA Mtb inh 146 (no result: RecA splice inh)
O=c1oc2cc(O)ccc2c2oc3cc(O)ccc3c12	FBA Mtb inh active, GDH-TPI inh 35
Cc1cc(/C=N\NC(=O)c2cccs2)c(C)n1-c1ccc2ncccc2c1	GDH-TPI inh 37
CCC(=O)Nc1nc2ccc(NC(C)=O)cc2s1	none (no result: RecA splice inh)
COc1ccc(/C=C(\NC(=O)c2ccco2)C(=O)Nc2ccc(C(C)=O)cc2)cc1	GDH-TPI inh 33 (no result: Rv3671c inh)
CN(C)c1ccc(-[n+]2c(-c3ccccc3)cc(-c3ccccc3)cc2-c2ccccc2)cc1	none (no result: Rv3671c inh, Mtb bLac sens, UGM FP inh, RecA splice inh)
O=C(N/N=C/c1c(O)n(C2CCCCC2)c(=S)[nH]c1=O)c1ccccc1O	RecA splice inh 37
Cc1ccc(C(=O)/C=C/c2ccc(F)cc2)o1	GDH-TPI inh 39
O=C1Nc2ccc(S(=O)(=O)N3CCCC3)c3cccc1c23	none
CC(=O)Nc1ccc(S(=O)(=O)Nc2nc3ccccc3nc2Nc2ccc(N)cc2)cc1	GDH-TPI inh 31
c1coc(-c2nc3ccccc3nc2-c2ccco2)c1	none
Cc1cc(C)n2nc(SCc3ccc(C#N)cc3)nc2n1	none
COP(=O)(OC)c1nc(-c2cccc3ccccc23)oc1N1CCOCC1	FBA Mtb inh active
CSCCC(NC(C)=O)C(=O)Oc1ccc2c3c(c(=O)oc2c1)CCCC3 (centres undefined)	FBA Mtb inh active (no result: Rv3671c inh, Mtb bLac sens, UGM FP inh)
Cc1cc2cc(C(c3nnnn3CC3CCCO3)N3CCCc4ccccc43)c(=O)[nH]c2cc1C (centres undefined)	GDH-TPI inh 34 (no result: Rv3671c inh, Mtb bLac sens, UGM FP inh)
COc1ccncc1-c1csc(C(O)c2ccccc2)n1 (centres undefined)	none (no result: Rv3671c inh, Mtb bLac sens, UGM FP inh, RecA splice inh)
O=C(Nc1cccc(C(=O)O)c1)/C(=C\c1ccc2c(c1)OCO2)NC(=O)c1ccccc1Br	GDH-TPI inh 36 (no result: Rv3671c inh, Mtb bLac sens, UGM FP inh, RecA splice inh)
COCCCNC(=O)c1cn(CC(C)C)c(=O)c2c1c1ccccc1n2C	none
Cc1cc(OC(C)C(=O)NCC2CCC(C(=O)O)CC2)c2c(C)c(C)c(=O)oc2c1 (centres undefined)	none
O=C(CCS(=O)(=O)c1ccc(Cl)cc1)OCC(=O)N1CCCCC1	none
COc1cc(/C=N/NC(=S)Nc2cccc(C(=O)O)c2)cc(OC)c1OC	GDH-TPI inh 41
N#Cc1cc(C#N)c(N2CCN(c3ccccn3)CC2)nc1N	GDH-TPI inh 32
CCCCn1nc2cc(C(=O)NCc3cc(C(F)(F)F)cc(C(F)(F)F)c3)ccc2c1OC	none
COc1c2ccoc2nc2c(OC)c(OCC(O)C(C)(C)O)ccc12 (centres undefined)	FBA Mtb inh 146 (no result: RecA splice inh)
COc1cc([N+](=O)[O-])ccc1Nc1nc(C)cc(C)n1	none
O=C1c2ccccc2C(=O)N1OS(=O)(=O)c1ccc(F)cc1	none
CC[C@@]1(C(=O)OC)N[C@H](CN(C)C(=O)C2CCCCC2)[C@@H]2C(=O)N(C)C(=O)[C@@H]21	none (no result: RecA splice inh)
CNC(=O)COC(=O)CCC(=O)c1ccc(Cl)cc1	none
CCOC(=O)Cc1csc(NC(=O)c2cc3c(s2)CCCC3)n1	GDH-TPI inh 31
O=[N+]([O-])c1ccc(-c2cn3ccccc3n2)cc1	none
CN(C)S(=O)(=O)c1cccc(-c2cn3cccnc3n2)c1	FBA Mtb inh 173
Cc1cc(C)c(S(=O)(=O)ON2C(=O)c3ccccc3C2=O)cc1C	FBA Mtb inh 37, RecA splice inh 60
COc1ccc(CNC(=O)CN2C(=O)NC3(CCCCCCC3)C2=O)cc1	none (no result: RecA splice inh)
CCCn1cnc2c(oc3ccccc32)c1=O	none (no result: Rv3671c inh)
COc1cc2cc(C(=O)N3CCN(Cc4ccc5c(c4)OCO5)CC3)c(=O)oc2cc1OC	FBA Mtb inh active
O=c1cc(CN2CCOCC2)c2cc(Cl)c(O)cc2o1	FBA Mtb inh active
Cc1cccc(OCCN2CSC(=S)N(C)C2)c1	RecA splice inh 42
Cc1ccccc1S(=O)(=O)Cc1ccc(C(=O)NCCc2ccccc2)o1	none
CCC(=O)Nc1cc2c(cc1Cl)-c1ccccc1C2	none (no result: Rv3671c inh, Mtb bLac sens, UGM FP inh, RecA splice inh)
